Experimental data from PubChem BioAssay.
Active and inactive are the calls of the source.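 The calls were made as follows, unless noted: active = inhibition above 20% together with a positive visual image hit; inconclusive = visual image hit but inhibition not above 20%; inactive = no visual image hit.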

Assays:
[1] = inhibitors of TNFa-induced NFkB p65 translocation, primary screen, imaging, HUVEC, MLSMR starter and 10KST1 sets (AID 438); conditions: HUVEC TNFa-induced p65 nuclear translocation; cell count: measured here: nuclei count (cytotoxicity indicator), at 2.08 µM; inhibition: at 2 µM, stronger effect = higher value, 0% TNFa-plus-vehicle, 100% no-TNFa wells;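 also: compound added about 3h40 before a 20 min TNFalpha stimulation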;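 as to inhibition: signal is the nuclear over cytoplasmic p65 intensity ratio per well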
[2] = inhibitors of mutant huntingtin aggregation, primary screen, imaging, exon1htt(103Q)mCFP cells, high-content imaging (AID 483;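 active = visual image review flags a hit and inhibition of aggregation exceeds 20%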;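 also: compound exposure lasted 3 days before fixation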;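 as to nuclei count: percent of the per-plate median nuclei count of sample wells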); conditions: exon1htt(103Q)mCFP cell line, aggregate imaging, at 2 µM; inhibition of aggregation: stronger effect = higher value; nuclei count: measured here: cell count, toxicity
[3] = inhibitors of E-selectin induction by TNFa, primary screen, imaging, HUVEC, immunofluorescence, MLSMR starter and 10KST1 sets (AID 487;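 active = visually confirmed hit in the image check and inhibition above 20%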;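 as to inhibition: signal is fraction of cell area covered by stained E-selectin grains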;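 as to nuclei count: 100% = median nuclei count of all wells on the same plate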); conditions: HUVEC TNFalpha-induced E-selectin immunofluorescence imaging, at 2 µM; inhibition: stronger effect = higher value; nuclei count: measured here: cell number, toxicity
[4] = biological target: Voltage-gated potassium channel subunit beta-2 (Rattus norvegicus) (UniProt P62483); experiment: KvBeta enzyme negative modulators, primary screen, biochemical, NADPH fluorescence (AID 622;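 active = fluorescence slope higher than the sample average by over 3 SD, cut at about -0.22 in these data, passing the limit was not always enough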;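 also: slope of raw intensity against log time taken from 70 to 1610 s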); conditions: recombinant KvBeta, 4-cyanobenzaldehyde reduction, at 10 µM, stronger effect = higher value
[5] = biological target: Voltage-gated potassium channel subunit beta-2 (Rattus norvegicus) (UniProt P62483); experiment: KvBeta positive modulators, primary screen, biochemical, NADPH fluorescence (AID 623;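 active = NADPH fluorescence slope more negative than the mean of all samples by about 3 SD, 99.7% confidence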;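 also: fluorescence intensity change per second fitted from 20 to 320 s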); conditions: Recombinant KvBeta, NADPH fluorescence decrease slope, 10 min; at 10 µM; stronger effect = lower value
[6] = biological target: Alpha-2C adrenergic receptor (Homo sapiens) (UniProt P18825); experiment: modulators of alpha2C/GIRK thallium flux, primary screen, cell-based, HEK293 alpha2C/GIRK1/2 (AID 624;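 active = fluorescence slope after compound addition differing from the mean of all screened samples at 99.7% confidence, in either direction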;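 also: slope of fluorescence ratio to pre-addition baseline per second over 15 to 24 s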); conditions: thallium flux BTC fluorescence, at 10 µM, actives lie on both sides
[7] = inhibitors of Sendai virus-induced IRF3 signaling, primary screen, TLR/RLR signaling modifier project, cell-based, Sendai virus stimulus, luciferase, 10K MLSCN set (AID 602276;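 active = inhibition at or above 50% at 10 µM; inactive = inhibition below 50%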;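 also: firefly luciferase from ISG56 promoter only with Renilla not read in this screen; 0% = Sendai virus plus DMSO and 100% = medium plus DMSO without virus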); conditions: HEK293 RL24 IRF3 luciferase reporter, at 10 µM, stronger effect = higher value
[8] = inhibitors of poly I:C-induced TLR3 signaling, primary screen, cell-based, poly I:C stimulus, luciferase, 10K MLSCN set (AID 602277;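 active = inhibition of the reporter signal at or above 50%; inactive = inhibition below 50%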); conditions: HEK293-TLR3 RL24 IRF3 luciferase reporter, at 10 µM, stronger effect = higher value

Sequence of Alpha-2C adrenergic receptor (Homo sapiens) (P18825 whole entry, looked up): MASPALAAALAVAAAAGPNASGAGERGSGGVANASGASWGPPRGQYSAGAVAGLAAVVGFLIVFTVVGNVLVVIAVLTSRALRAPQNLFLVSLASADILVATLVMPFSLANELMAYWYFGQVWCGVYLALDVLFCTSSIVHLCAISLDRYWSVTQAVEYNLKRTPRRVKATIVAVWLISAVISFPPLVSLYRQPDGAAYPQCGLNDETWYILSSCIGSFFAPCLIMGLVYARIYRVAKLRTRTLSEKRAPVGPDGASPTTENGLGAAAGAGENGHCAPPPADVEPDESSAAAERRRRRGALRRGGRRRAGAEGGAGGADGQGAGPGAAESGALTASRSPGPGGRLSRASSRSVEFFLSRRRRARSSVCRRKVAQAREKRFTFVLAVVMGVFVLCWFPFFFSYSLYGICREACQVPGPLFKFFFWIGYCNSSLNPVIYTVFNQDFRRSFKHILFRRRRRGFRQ
Sequence of Voltage-gated potassium channel subunit beta-2 (Rattus norvegicus) (P62483 whole entry, looked up): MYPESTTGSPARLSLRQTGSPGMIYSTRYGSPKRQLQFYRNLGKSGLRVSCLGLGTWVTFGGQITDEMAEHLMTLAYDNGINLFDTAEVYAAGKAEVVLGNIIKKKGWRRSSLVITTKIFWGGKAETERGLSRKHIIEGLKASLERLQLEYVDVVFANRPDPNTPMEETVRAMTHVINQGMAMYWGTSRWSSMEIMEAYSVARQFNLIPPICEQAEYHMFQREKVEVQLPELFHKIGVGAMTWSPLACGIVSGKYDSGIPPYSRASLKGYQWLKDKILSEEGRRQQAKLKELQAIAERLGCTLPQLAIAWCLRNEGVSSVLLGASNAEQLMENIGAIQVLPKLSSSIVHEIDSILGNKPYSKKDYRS

| SMILES | cell count [1] | inhibition [1] | inhibition of aggregation [2] | nuclei count [2] [%] | inhibition [3] | nuclei count [3] [%] | fluorescence slope [4] | NADPH fluorescence slope [5] | slope [6] | inhibition [7] | inhibition [8] |
| --- | --- | --- | --- | --- | --- | --- | --- | --- | --- | --- | --- |
| Cc1cccc(OCC(=O)N2CCN(C(=O)Cc3ccccc3)CC2)c1 | 264 | -5.5% (inactive) | 15.8% (inactive) | 85.9 | -34.1% (inactive) | 111 | -0.502 (inactive) | -4.5e-05 (inactive) | 0.00476 (inactive) | 5.28% (inactive) | 16.6% (inactive) |
| C/C(=N\O)C(C)/[N+]([O-])=C/c1nc(C)c(C)n1O (stereo not drawn) | 611 | 0.2% (inactive) | 12% (inactive) | 106 | 5.3% (inactive) | 98.3 | -0.492 (inactive) | -7.2e-05 (inactive) | 0.00463 (inactive) | 15.5% (inactive) | 20.8% (inactive) |
| O=C1c2ccccc2C(=O)N1C/C=C/CN1C(=O)c2ccccc2C1=O | 480 | 7.4% (inactive) | 0.3% (inactive) | 107 | -12.9% (inactive) | 113 | -0.331 (inactive) | -1.5e-05 (inactive) | 0.007 (inactive) | 23.3% (inactive) | 18.7% (inactive) |
| NS(=O)(=O)c1ccc(CCNC(=O)c2cccnc2)cc1 | 580 | -8.3% (inactive) | -11.5% (inactive) | 105 | -75.4% (inactive) | 107 | -0.276 (inactive) | -6.8e-05 (inactive) | 0.00459 (inactive) | 10.9% (inactive) | 99.1% (active) |
| COCCN(CCOC)Cc1c(C)[nH]c2ccccc2c1=O | 398 | 6.8% (inactive) | 12.7% (inactive) | 93.3 | 1.8% (inactive) | 104 | -0.351 (inactive) | -1.7e-05 (inactive) | 0.00544 (inactive) | 3.05% (inactive) | 24.8% (inactive) |
| CCCCCCc1ccc(-c2ncc(N)cn2)cc1 | 478 | 3.5% (inactive) | 26.5% (inactive) | 110 | -42.4% (inactive) | 109 | -0.509 (inactive) | 6.3e-06 (inactive) | 0.00484 (inactive) | -9.96% (inactive) | -78.9% (inactive) |
| Cc1ccc(NC(=O)CSc2nnc(-c3cnccn3)n2Cc2ccco2)cc1C | 228 | -3.5% (inactive) | 4.6% (inactive) | 76.2 | 35.1% (inactive) | 65.4 | -0.418 (inactive) | 3.1e-05 (inactive) | 0.00338 (inactive) | 6.92% (inactive) | 17.3% (inactive) |
| CCCc1nnc2n1N=C(c1ccc(OC)c(OC)c1)CS2 | 321 | -12.4% (inactive) | -0.1% (inactive) | 83.3 | 12.3% (inactive) | 99.3 | -0.584 (inactive) | -5.6e-05 (inactive) | 0.00347 (inactive) | 16.9% (inactive) | 37.3% (inactive) |
| O=C(O)[C@@H]1CCCN1c1ncnc2sc3c(c12)CCC3 | 434 | -5.7% (inactive) | 0.1% (inactive) | 128 | -149% (inactive) | 247 | -0.412 (inactive) | -2.3e-05 (inactive) | 0.00577 (inactive) | 17.9% (inactive) | 13.8% (inactive) |
| CCN(CC)C1CCCCC1NS(=O)(=O)c1ccc(Cl)cc1 (stereo not drawn) | 528 | -9.2% (inactive) | 14.4% (inactive) | 96.8 | -17.6% (inactive) | 82.7 | -0.538 (inactive) | -1.7e-06 (inactive) | 0.00692 (inactive) | 45.1% (inactive) | 28% (inactive) |
| COc1cccc(-c2nnc(NC(=O)Cc3cccs3)s2)c1 | 710 | -5% (inactive) | 22% (inactive) | 79.8 | 1.2% (inactive) | 92 | -0.452 (inactive) | -3e-05 (inactive) | 0.00526 (inactive) | 2.67% (inactive) | -7.11% (inactive) |
| COc1ccc(C2c3sc(=O)[nH]c3SC3C4CCC(C4)C23)cc1 (stereo not drawn) | 573 | -7.6% (inactive) | -14% (inactive) | 93.8 | -69.5% (inactive) | 106 | -0.53 (inactive) | 3.9e-05 (inactive) | 0.00413 (inactive) | -5.3% (inactive) | 9.16% (inactive) |
| O=[n+]1cc(-c2ccc(F)cc2)n([O-])c2c1CCC2 | 391 | 6.5% (inactive) | 8.8% (inactive) | 103 | -70% (inactive) | 108 | -0.587 (inactive) | 3.3e-05 (inactive) | 0.00589 (inactive) | 5.02% (inactive) | 15.4% (inactive) |
